From PubChem BioAssay AID1240 (Sanford-Burnham Center for Chemical Genomics, 2008) come the findings set out here.

Hit rate of the full screen: of about 50,000 compounds, about 800 (1.6%) showed an effect of 50% or more. This excerpt belongs to a sample that is enriched for strong results.

The target in the assay is Bcl-2-like protein 10 (Homo sapiens) (UniProt Q9HD36). In words: Phenotype converters, Bcl-B/TR3 peptide binding displacement, primary biochemical FP (AID 1240).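 Also: 0% = Bcl-B with tracer peptide and DMSO and 100% = tracer peptide lacking Bcl-B.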 The conditions noted are these: GST-Bcl-B / FITC-TR3 peptide fluorescence polarization; stronger effect = higher value; compound at 3.75 mg/L. (Fluorescence polarisation rises when a labelled molecule tumbles more slowly, as on binding a larger partner.)
Chain of Bcl-2-like protein 10 (Homo sapiens) (Q9HD36 whole entry, looked up): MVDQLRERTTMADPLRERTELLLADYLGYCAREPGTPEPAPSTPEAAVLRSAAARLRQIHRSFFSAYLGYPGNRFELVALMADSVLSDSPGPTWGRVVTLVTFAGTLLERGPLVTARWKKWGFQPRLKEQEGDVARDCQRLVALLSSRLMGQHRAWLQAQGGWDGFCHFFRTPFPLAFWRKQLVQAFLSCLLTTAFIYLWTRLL
Take `CCOC(=O)c1c(NC(=O)/C=C/c2cccs2)sc(C)c1C`: the displacement stood at 2.9%.
Take `COc1cc(/C=C2/C(=N)N3N=C(C(C)C)SC3=NC2=O)cc(Cl)c1OCCOc1ccccc1`: the displacement stood at -39%.
For the compound `C/C(=N\N=C1\NC(=O)C(CC(=O)NCc2ccccc2)S1)C(C)C` (configuration not stated), the displacement is 0.3%.
For `C(=C\c1ccco1)/C=N/Nc1nnc2c(n1)[nH]c1ccccc12` the value was -1.8%; for `Cc1ccc(-c2ccc(C=C3C(=O)NC(=O)NC3=O)o2)c(Br)c1`, -9.6%.
For `CC1=C(C#N)C(=O)NC(=O)/C1=C\c1ccc(-c2cccc(Cl)c2)o1` the value was 24.7%; for `COc1cc(/C=C2\SC(NC(C)=O)=NC2=O)cc2sc(=O)oc12`, 24.7%; for `COc1ccc(/C=C2/SC(=S)N(CCc3ccccc3)C2=O)cc1OC`, 105%.
In the case of `O=C(c1cccc2ccccc12)N1CCN(c2nc3ccc([N+](=O)[O-])cc3s2)CC1`, the displacement was 28.9%.
Under `CCc1ccc(-c2csc(-c3cc4cccc(OC)c4oc3=O)n2)cc1` stands -23.6%; under `Cc1cccc(N2C(=O)S/C(=C/c3ccc(N(C)C)cc3)C2=O)c1`, 95.7%.
As to `O=C1/C(=C/C=C/c2ccccc2)SC(=S)N1C1CCS(=O)(=O)C1` (configuration not stated), the displacement was 56.9%.
For `CCCCOc1ccc(C(=O)N2CCN(c3cccc(C)c3C)CC2)cc1` the value was -8.2%.
For `CCOC(=O)c1c[nH]c2cc(C(=O)OC)ccc2c1=O` the value was -19.8%.
Under `CCOc1cc(/C=c2\sc3nc4ccccc4n3c2=O)ccc1OCCOc1ccc(Br)cc1` stands 19%; under `COc1cc(/C=c2/sc3nc4ccccc4n3c2=O)cc(I)c1OCc1ccccc1`, 74.2%.
For the compound `COc1ccc(C=C2C(=O)c3ccccc3C2=O)c(OC)c1`, the displacement worked out at 181%.
Under `C=CCN1C(=O)/C(=C\c2ccc(-c3ccc(F)cc3)o2)C(=O)NC1=S` stands -3.3%; under `Brc1ccc2c(c1)Nc1nc3nonc3nc1N2`, 3.9%; under `CCc1ccc(OCC(=O)Nc2ccc3ccccc3c2)cc1`, 11.4%.
Under `C=CCN1C(=O)/C(=C\c2ccc(OCc3ccccc3)c(OCC)c2)SC1=S` stands 49.5%.
Turning to `O=C/C(=C\Nc1ccc(S(=O)(=O)CCO)cc1)c1nc2cc(Cl)ccc2o1`, the displacement was 88.3%.
Under `CCOC(=O)C1=C(C)N=c2s/c(=C/c3cccc([N+](=O)[O-])c3)c(=O)n2C1c1ccccc1Cl` (configuration not stated) stands 10.2%; under `NC(=O)c1ccc(Sc2nc3ccccc3s2)c([N+](=O)[O-])c1`, 1.4%; under `O=C(COc1ccccc1Cl)Nc1ccc2oc(-c3ccncc3)nc2c1`, 136%.
For `CCOc1ccc(NC2=C(Cl)C(=O)N(c3ccc(Br)cc3)C2=O)cc1` the value was -4.8%; for `O=C1NC(=O)/C(=C\c2cc3c(cc2[N+](=O)[O-])OCO3)S1`, 6.8%; for `Cc1ccc(/C(=N\S(=O)(=O)c2cccc([N+](=O)[O-])c2)Nc2ccccc2)cc1`, 13.2%.
For the compound `N#C/C(=C/c1ccc(C(=O)O)cc1)C(=O)Nc1cccc(Br)c1`, the displacement came out at -2.2%.
For `Cc1ccc(OCC(=O)Nc2cc(Cl)cc(Cl)c2)cc1` the value was 12.4%; for `O=C(N/N=C/c1cccs1)C(=O)NC1CCCCC1`, 7.6%.
For `COc1ccc(/C=C2\SC(=S)N(CCCC(=O)Nc3ncc(Cc4cccc([N+](=O)[O-])c4)s3)C2=O)cc1OC` the value was 59%; for `O=C1NC(=S)N/C1=C/c1cccc(O)c1`, -6.7%; for `CCc1c(C)nc(N)nc1N1CCCC1`, 13.1%.
Consider `O=C(Nc1ncc(Cc2ccc(F)cc2)s1)C1CCCO1` (configuration not stated), for which the displacement was 15.4%.
Under `CCOC(=O)c1c(NC(=O)C(C)N2C(=O)c3ccccc3C2=O)sc2c1CCC(C)C2` (configuration not stated) stands 2.5%; under `COc1ccc(N2C(=O)/C(=C/c3ccc(-c4ccc(C(=O)O)cc4)o3)C(=O)NC2=S)cc1`, -28.2%.
Under `N#C/C(=C\c1cccs1)c1nc(-c2ccc(Cl)cc2Cl)cs1` stands 129%; under `CCc1ccc(/C=C(/C#N)c2nc(-c3ccc(Br)cc3)cs2)cc1`, -3.5%.
As for `COc1ccccc1N1C(=O)c2cccc3c(N4CCN(C)CC4)ccc(c23)C1=O`, the displacement worked out at 157%.
For the compound `Nc1nnc(SCC(=O)N2c3ccccc3Sc3ccccc32)s1`, the displacement worked out at -2%.
Under `COc1ccc(Cc2noc(-c3ccccc3C)n2)cc1` stands -6.7%.
Under `Cc1ccc(/C=C/C(=O)Nc2ccc(C)c([N+](=O)[O-])c2)o1` stands 62%; under `CCC1=NN2C(=N)/C(=C/c3ccc(-c4ccc(F)cc4)o3)C(=O)N=C2S1`, 69.2%.
Turning to `CCOc1ccc(NC(=O)c2cc3cc(OC)ccc3oc2=O)cc1`, the displacement was 13.8%.
In the case of `Clc1ccc(CN2CCN(/N=C\c3ccc(OCc4ccccc4)cc3)CC2)cc1`, the displacement was -9.5%.
For `O=C1S/C(=C/c2ccc(-c3ccc([N+](=O)[O-])cc3Cl)o2)C(=O)N1c1ccccc1` the value was 47.4%; for `Cc1c(NC(=O)CSc2nnc(-c3cccc(F)c3)n2-c2ccccc2)c(=O)n(-c2ccccc2)n1C`, 13.4%.
For `COC(=O)c1ccc(-n2ncnc2-c2ccc(Br)cc2)cc1` the value was -5.4%; for `CN1C(=O)NC(=O)/C(=C/c2ccc(-c3ccc(F)cc3)o2)C1=O`, 123%.
For `COC(=O)c1sc(NC(=O)c2c(-c3c(Cl)cccc3Cl)noc2C)c(C#N)c1C` the value was 3.1%; for `COc1cc(/C=C2\C(=O)NC(=O)N(c3cccc(Br)c3)C2=O)cc(Cl)c1O`, 4.4%; for `O=c1oc(-c2ccco2)nc2ccc(Cl)cc12`, 13.6%.
`Cc1ccc(-n2ccc(N)c(C#N)c2=O)cc1`: the displacement is 3.3%.
Regarding `Cc1ccc(OCC(=O)NN)c(Br)c1`, the displacement was -6.5%.
Under `COc1ccc(-c2csc(/C(C#N)=C\c3ccc(C)s3)n2)cc1` stands 115%.
Under `CCOC(=O)C1=C(O)/C(=C\c2ccccc2[N+](=O)[O-])N=C1C` stands 15.7%; under `Nc1nnc2c(n1)-c1ccccc1C2=O`, 1%; under `O=C(Nc1ccc2c(c1)OCCO2)c1cc2ccccc2o1`, -6.3%.
Under `COc1ccc(C2CC(=O)C3=C(C2)Nc2ccccc2NC3c2cccc3ccccc23)cc1OC` (configuration not stated) stands 1.8%; under `N#CC(C#N)=Cc1ccc(-c2ccc(S(N)(=O)=O)cc2)o1`, -0.4%.
Take `CCc1cc(C)cc(OCCn2cc(/C=C3/SC(=S)N(C)C3=O)c3ccccc32)c1`: the displacement worked out at 123%.
On to `O=C(Nc1ccc2c(c1)OCCO2)c1ccc(Br)cc1`, for which the displacement is -0.2%.
For `COc1ccc(N(CC(=O)NC(C)c2ccccc2)S(=O)(=O)c2ccccc2)cc1` (configuration not stated) the value was 5.7%; for `O=C1CC(N(Cc2ccc3c(c2)OCO3)C(=O)c2ccc(Cl)cc2)C(=O)N1c1ccc(F)cc1` (configuration not stated), -2.2%; for `FC(F)(F)c1ccccc1CN1CCN(Cc2c[nH]c3ccccc23)CC1`, -5.2%.
For `CSc1ccc(S(=O)(=O)NCc2ccccc2C)cc1` the value was 16.3%; for `Cc1cccc(N2C(=O)/C(=C/c3cc(C)n(C)c3C)C(=O)NC2=S)c1C`, 111%; for `Cc1cc(=O)c2c(C)nc(-c3ccccc3)nc2[nH]1`, 31.5%.
Under `COc1ccc(/C=C2/SC(=O)N(CNc3ccc(Br)cc3C)C2=O)cc1` stands 4.5%; under `Cc1cc(OCC(=O)NC(C)c2ccccc2)cc(C)c1Cl` (configuration not stated), 1.4%.
For `COc1cc(/C=C2/SC(=S)N(C)C2=O)ccc1OCc1ccc(Br)cc1`, the displacement was 88.9%.
For `O=C1c2ccccc2C(=O)C1(Nc1ccc(F)cc1)c1ccccc1` the value was 17.4%; for `CN1C(=O)/C(=C\c2ccc(-c3ccc(F)c(Cl)c3)o2)SC1=S`, 3.9%.
As to `CC(=O)NC(NC(C)=O)c1ccc(F)cc1`, the displacement was found to be -2.4%.
For `N#C/C(=C/c1ccc(I)o1)c1ccc(Cl)cc1` the value was -24.1%; for `O=c1c(-c2cccs2)[n+]([O-])c2ccccc2n1O`, 69.4%.
`Cc1cccc(-n2c(C)cc(C=C3C(=O)c4ccccc4C3=O)c2C)c1`: the displacement worked out at 138%.
Under `Cc1cccc([N+](=O)[O-])c1N=Cc1ccc(N(C)C)cc1` stands -4.5%; under `N#C/C(=C\c1cccs1)c1nc2ccccc2s1`, -12.5%; under `Cc1cc(C(=O)N/N=C/c2ccc(Br)c([N+](=O)[O-])c2)n[nH]1`, 5.2%.
Regarding `O=C(O)c1ccc(CN2CCOCC2)cc1`, the displacement was 13.7%.
For `Cc1cc(C=C2C(=O)NC(=S)NC2=O)c(C)n1-c1ccc(Br)cc1` the value was 21%; for `CCOP(=O)(OCC)C(Nc1ccccc1)c1ccc2c(c1)OCO2` (configuration not stated), 13.6%; for `O=C(CCN1C(=O)/C(=C/c2cccs2)SC1=S)Nc1cccc(F)c1`, -21.4%.
With `O=C(Nc1ccc(F)cc1)c1ccco1`, the displacement is 12.9%.
Under `CCCC(C)NS(=O)(=O)c1ccccc1[N+](=O)[O-]` (configuration not stated) stands 3%.
For `CCCOc1ccc(C2=NNC(=O)CC2)cc1` the value was 3.6%; for `CCSc1nnc2c(n1)OC(c1ccc(OCc3ccccc3)cc1)Nc1ccccc1-2` (configuration not stated), 120%.
For `COc1ccc(/C=C2\SC(=S)N(NC(=O)c3cccnc3)C2=O)cc1` the value was 3.4%; for `O=C(CSCC(=O)Nc1ccccc1)NCc1ccco1`, -20.8%; for `O=C(COC(=O)C1CC(=O)N(c2ccc(Cl)cc2)C1)c1ccccc1` (configuration not stated), 9.1%.
In the case of `N=C1S/C(=C\c2ccc3c(c2)OCO3)C(=O)N1c1ccc(F)cc1`, the displacement was determined as 2.6%.
In the case of `COc1ccc(C=C2C(=O)N(c3ccccc3)C(=S)N(c3ccccc3)C2=O)c(OC)c1`, the displacement was found to be 10.9%.
For `COc1ccc(N=Cc2c(O)n(-c3ccccc3)c(=O)[nH]c2=O)cc1Cl` the value was 113%.
Under `O=C(Nc1ccc2nc3c4ccccc4c4ccccc4c3nc2c1)N1CCOCC1` stands 77.1%; under `CCOc1ccc(NC(=O)CC2S/C(=N\N=C(/C)c3cccc(NC(C)=O)c3)NC2=O)cc1` (configuration not stated), -11%.
Under `COC(=O)c1ccccc1P(C)(C)=O` stands 1%; under `CC(C)OC(=O)c1c(-c2ccc(F)cc2)csc1N`, 1.3%; under `COc1ccc(-c2noc(-c3ccc(C)c([N+](=O)[O-])c3)n2)cc1`, -0.4%.
Take `O=C1c2ccc(Oc3ccc([N+](=O)[O-])cc3)cc2C(=O)N1c1cccc(-c2nc3ccccc3o2)c1`: the displacement was found to be -3.8%.
Under `O=C1/C(=C/c2ccc(Br)o2)Sc2ccccc21` stands 92.7%; under `O=C(/C=C/c1cccc([N+](=O)[O-])c1)Nc1ccc(-c2nc3ccccc3o2)cc1`, -5.2%; under `O=C(Nc1ccccn1)c1cc(-c2ccc(Cl)c(Cl)c2)nc2ccccc12`, 10%.
For `CC1(C)CC(NC(=O)c2ccccc2F)CC(C)(C)N1`, the displacement is -12.3%.
Under `COc1cc(C=C2C(=O)NC(=O)NC2=O)ccc1OCCOc1ccc(C)cc1` stands 32.2%.
Under `O=C1NC(=O)N(c2ccccc2)C(=O)/C1=C\c1ccc(OCc2ccccc2F)cc1` stands 12.9%; under `COc1cccc(/C=C(\C#N)c2nc(-c3ccc(Br)cc3)cs2)c1`, -7.3%.
Turning to `COc1ccc(N2C(=O)C3C4C=CC(C4=C(C)C)C3C2=O)cc1` (configuration not stated), the displacement was 120%.
For `CCOC(=O)C1=C(C)NC(C)=C(C(=O)OCC)C1c1cccs1` the value was -5.1%; for `Clc1ccc(N2CCN(N=Cc3c(Cl)cccc3Cl)CC2)cc1`, 8.5%.
Under `COc1cc2ccccc2cc1C(=O)Nc1cccc(-c2nc3cc(C)cc(C)c3o2)c1C` stands 26.5%.
